AmpC inh detg = blocks E. coli AmpC beta-lactamase in detergent assay; Potency, µM (highest dose often 114 µM), inactives show at the top dose activity change, negative = inhibition, most hits filed as inhibitors; AmpC hydrolysis of nitrocefin, absorbance 480 nm, 0.01% Triton; hit rate 0.041% among 370,000; P00811;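 note: potency is the fitted concentration of half-maximal effect; 0% = no-compound wells and -100% = no-enzyme wells; nearly all actives have a fitted effect of over 25% in size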
Target sequence (P00811 whole entry, looked up): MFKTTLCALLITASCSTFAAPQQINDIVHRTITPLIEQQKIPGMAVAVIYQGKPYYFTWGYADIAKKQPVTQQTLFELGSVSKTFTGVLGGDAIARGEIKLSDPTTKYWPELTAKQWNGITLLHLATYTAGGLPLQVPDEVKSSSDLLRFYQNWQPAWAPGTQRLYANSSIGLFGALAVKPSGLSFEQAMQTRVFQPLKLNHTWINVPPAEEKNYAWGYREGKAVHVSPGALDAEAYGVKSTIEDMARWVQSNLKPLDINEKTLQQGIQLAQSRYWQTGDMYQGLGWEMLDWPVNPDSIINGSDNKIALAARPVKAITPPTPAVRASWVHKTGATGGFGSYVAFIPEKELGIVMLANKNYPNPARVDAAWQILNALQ
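20 mM phosphate pH 7.0 + 0.01% (detergent screen) or 0.0001% Triton X-100; 5.3 nM AmpC reagent; cpd preinc 15 min RT; nitrocefin (800 uM stock) to start; A480 q20 s × 4 min; Activity was normalised to no-enzyme and no-compound control wells.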
NS1 function inh = blocks influenza NS1 protein function; Potency, µM (titrated, usually from 46.1 µM), for inactives: at the top dose activity, positive = more growth; hit rate 0.4% among 270,000; calls by dose curve; note: potency is the fitted concentration of half-maximal effect; actives are rising curves; nearly all actives have a fitted effect of over 50% in size
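In this qHTS, NS1 from influenza A is expressed in budding yeast, where it slows growth. Cells are switched from glucose to 2% galactose medium (pH 6.0, -URA), treated with compound, and growth recovery is read at OD600.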
AmpC inh no detg = blocks E. coli AmpC beta-lactamase in detergent-free assay; P00811; AmpC nitrocefin hydrolysis, absorbance 480 nm, 0.0001% Triton; Potency, µM (titrated, usually from 57.1 µM), for the others: at the top dose activity change, negative = inhibition, most hits filed as inhibitors; hit rate 0.52% among 330,000; AID 485341;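 note: potency is the fitted concentration of half-maximal effect; plate controls were no compound for no effect and no enzyme for full effect; nearly all actives have a fitted effect of over 20% in size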
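AmpC (5.3 nM in the dispensed reagent) in 20 mM phosphate pH 7.0 with 0.01% (detergent screen) or 0.0001% Triton X-100 was preincubated with compounds for 15 min at room temperature. Nitrocefin was then added from an 800 uM solution, and hydrolysis was followed at 480 nm.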
Shiga toxin inh = blocks Shiga toxin action in Vero cells | inhibition, % at 38.7 µM | hit rate 9.2% among 290,000 | Vero cells, Shiga toxin protein synthesis inhibition reporter; in the data active = inhibition mostly above about 28%, no sharp cut-off; inactive = mostly below about 43%; note: 0% is about no effect
CHX counter = counter-screen for Shiga toxin inhibitors: cycloheximide protein synthesis inhibition. cell reporter, cycloheximide protein synthesis inhibition counterscreen. max response, %. hit rate 12% among 300,000. AID 2314; in the data active = max response mostly above about 13%, no sharp cut-off; inactive = mostly below about 14%; note: read at 38.3 µM for the half of the compounds with a filed dose; 0% is about no effect
The depositor's hits bear a star; ? = inconclusive; . = no result given; ! = repeats disagree; [ ] = remark or other dose. This excerpt belongs to a sample that is enriched for hits. Unless noted, calls come from the whole dose curve; as a rule, active = well fitted curve in the direction sought with a large enough effect; inconclusive = small, poorly fitted or top-dose-only effect, or another doubt; inactive = no such curve, though single readings can be large; an effect the other way counts as inactive or inconclusive.

SMILES | AmpC inh detg | NS1 function inh | AmpC inh no detg | Shiga toxin inh | CHX counter
O=C(Nc1ccc2ccccc2n1)c1ccccc1Br | 1.2% | 2.9% | -2.1% | 131.2* | 41.1*
CC(=O)c1cccc(NC(=O)COc2ccccc2)c1 | -0.6% | -0.7% | 1.0% | 66.6 | 18.2*
Cc1cc2oc(=O)cc(CN3CCC(C)CC3)c2c(C)c1Cl | ? | -16.9% | -24.5% | -1.6 | 11.5
Cc1ccc(C(C(=O)NCC2CCCO2)N(C(=O)c2snc(C(N)=O)c2N)c2ccc3c(c2)OCCO3)cc1 (configuration not stated) | -4.1% | 5.7% | 93.4% | -3.9 | -2.5
CCN(CC)S(=O)(=O)c1ccc2c(c1)c(=O)c(C(=O)N1CCN(c3cccc(C)c3)C(C)C1)cn2C (configuration not stated) | 0.3% | . | . | . | .
O=C(Nc1cccc(-c2nc3ccccc3o2)c1)C(F)(F)F | 11.0% | . | . | . | .
O=C1c2ccccc2C(=O)c2c(NC(=O)c3ccc4c5c(ncnc35)-c3ccccc3C4=O)cccc21 | . | -2.6% | . | . | .
O=C1CCCN=C(Nc2ccc(F)c(Cl)c2)S1 | -3.7% | -6.9% | -8.0% | 53.6* | 11.6
Cc1ccc(-c2cc3nc(-c4ccccc4)cc(N)n3n2)cc1 | 4.1% | 17.6% | -25.9% | 81.7* | 37.6*
CCOC(=O)/C=C(\C)Sc1cc(O)c2ccccc2c1O | -8.3% | -80.0% | -54.2% | 58.5* | 30.6*
O=C(NCCCc1nc2ccccc2n1Cc1ccccc1Cl)c1ccco1 | 9.7% | . | . | . | .
COc1ccccc1-n1cnc2cc(NCc3ccccn3)ccc21 | -16.6% | -25.9% | -2.6% | 112.8* | 37.6*
COc1ccc(CNC(=O)CNS(=O)(=O)c2cccs2)cc1 | ? | -5.6% | -19.1% | -5.6 | 0.7
Cc1ccc(CNC(=O)c2cc(NS(=O)(=O)c3ccc(C)cc3)ccn2)cc1 | 1.9% | . | . | . | .
CCCCOC(=O)c1ccc(NC(=O)CSc2nncn2C)cc1 | ? | 4.6% | 36.7% | 41.5 | 25.1*
Cc1cccc(C)c1NC1=NCCCCC1 | 2.2% | . | -15.9% | -1.9 | -1.8
O=Cc1ccc(C(=O)OCC(=O)NCc2ccco2)cc1 | . | . | -41.4% | . | .
COc1cccc(CNc2ccc3c(c2)ncn3C(C)C)c1OC | -9.3% | -35.3% | 5.7% | 161.8* | 44.3*
COCCn1c(C)cc(C(=O)COC(=O)/C=C/c2ccc(OC)cc2OC)c1C | . | . | 74.8% | . | .
Cn1c(=O)oc2cc(S(=O)(=O)NCCC(=O)Nc3ccc(F)cc3F)ccc21 | 10.9% | . | . | . | .
CN(C)C(CNC(=O)CNC(=O)c1ccc2ccccc2c1)c1ccccc1 (configuration not stated) | 0.5% | 4.6% | -4.2% | -7.8 | -2.6
COc1ccc(-c2noc(-c3cccnc3)n2)cc1OC | ? | -32.0% | 0.7%[2.29 µM] | 51.8* | 16.9*
Cc1cccnc1CN1CCN(C(=O)c2cc(COc3ccc4ncccc4c3)on2)CC1 | 6.8% | -2.7% | 105.7% | -6.0 | 1.6
CCCCNc1nc2ccccc2n1CC(=O)Nc1c(C)cccc1CC | -6.8% | -9.5% | 20µM* | -2.7 | -4.3
Cc1nc(C)c(C(=O)Nc2ccc(Oc3ccccc3)cc2)o1 | 2.7% | -3.3% | 45.4% | 25.2* | 25.6*
SMILES | AmpC inh detg | NS1 function inh | AmpC inh no detg | Shiga toxin inh | CHX counter
CC(=O)Nc1ccccc1-c1nc2ccccc2n(CC(=O)Nc2ccc(C)c(Cl)c2)c1=O | -6.7% | . | . | . | .
CSCCC(NC(=O)COc1ccccc1)C(=O)OCc1ccc([N+](=O)[O-])cc1 (configuration not stated) | ? | . | -9.5% | . | .
Cc1ccc(Sc2ccc(N3CCC(C(=O)Nc4ccc(Cl)cc4)CC3)nn2)cc1 | 18.4% | . | . | . | .
CCCCOC(=O)Nc1cccc(C(=O)OCC)c1 | 3.0% | -23.2% | -18.1% | 82.6* | 21.0*
COc1cccc(C=Nc2ccccc2C(=O)Nc2ccccc2)c1O | -9.8% | 20.3% | -21.3% | 77.5* | 54.6*
Cc1ccc(CSc2ncnc3c2cnn3-c2ccc(C)cc2)cc1 | ? | -4.0% | -7.9% | 7.8 | 15.3*
O=C(/C=C/c1ccc(N2CCC(c3ccccc3)=N2)cc1)c1ccccc1 | 6.7% | . | -25.2% | 79.6* | 39.0*
O=C(NCc1ccco1)c1ccc2c(c1)C(=O)c1ccccc1-2 | -0.2% | -1.0% | -16.1% | 66.9* | 19.3*
CC(C)(C)c1ccc(-c2nc(S(=O)(=O)c3ccccc3)c(N3CCOCC3)o2)cc1 | 20.9% | . | . | . | .
COc1ccc(OC)c(NC(=O)c2noc3c2CCCC3)c1 | 20.4% | . | . | . | .
COc1ccc(-n2c(C)cc(C(=O)CSc3ccc(NC(C)=O)cc3)c2C)cc1 | -2.2% | -11.1% | 7.0% | 69.5* | 29.4*
C/C(=N\NC(=O)CSc1nc(C)cc(C)n1)c1ccc2c(c1)OCCO2 | -4.2% | . | -23.4% | 84.0* | 37.6*
N#CC(CC(=O)c1ccc(F)cc1)c1ccc2c(c1)OCO2 (configuration not stated) | 5.1% | 2.3% | -28.0% | -14.2 | -4.5
CCN(CC)CCn1c(=N)n(CC(=O)c2ccc(C)cc2)c2ccccc21 | ? | 10.4% | 58.7% | . | 27.0*
O=C(Nc1cnc2ccccc2c1)N1CCCCC1 | 2.4% | -10.8% | -10.2% | 81.7* | 50.7*
Cc1ccc(CNC(=O)Cn2cc(C(F)(F)F)ccc2=O)cc1 | 4.3% | ? | -30.1% | 19.5 | 6.8
O=C(O)c1ccccc1N/N=C\c1ccnc2ccccc12 | ? | 4.8% | -27.2% | 43.1 | 28.3*
Cc1ccc(-c2[nH]ncc2/C=N/n2c(COc3ccccc3C)nc3ccccc3c2=O)cc1 | -8.8% | 13.1% | 8.91µM* | 19.6 | 7.3
CC(C)C[C@H](NC(=O)CNC(=O)[C@H](CCC(N)=O)NC(=O)[C@H](CC(C)C)NC(=O)[C@H](CC(C)C)NC(=O)[C@H](CCCNC(=N)N)NC(=O)[C@H](CCC(N)=O)NC(=O)[C@H](CC(C)C)NC(=O)[C@H](CCCNC(=N)N)NC(=O)[C@H](C)NC(=O)CNC(=O)[C@H](CCC(=O)O)NC(=O)[C@H](CCCNC(=N)N)NC(=O)[C@H](CC(C)C)NC(=O)[C@H](CCCNC(=N)N)NC(=O)[C@H](CO)NC(=O)[C@H](CC(C)C)NC(=O)[C@H](CCC(=O)O)NC(=O)[C@H](CO)NC(=O)[C@@H](NC(=O)[C@H](Cc1ccccc1)NC(=O)[C@@H](NC(=O)CNC(=O)[C@H](CC(=O)O)NC(=O)[C@H](CO)NC(=O)[C@@H](N)Cc1cnc[nH]1)[C@@H](C)O)[C@@H](C)O)C(=O)N[C@H](C(N)=O)C(C)C | . | . | . | -14.5 | -5.9
Clc1ccccc1Cn1c(/C=C/c2ccco2)nc2ccccc21 | ? | -14.5% | -14.4% | 131.5* | 90.0*
C/C(=N\NC(=O)c1ccccc1O)c1c(O)n(C2CCCCC2)c(=O)[nH]c1=O | 2.2% | 20.3% | -40.9% | 41.2* | 23.4*
O=C(O)c1cc(NC(=O)C2CCCO2)cc(C(=O)O)c1 (configuration not stated) | ? | -14.6% | -11.9% | -1.1 | -2.5
COc1ccccc1CNC(=O)c1ccccc1C(=O)NC(CC(C)C)C(=O)NCc1ccccc1OC (configuration not stated) | -2.0% | 2.6% | -5.1% | -4.0 | 15.4
CCOC(=O)c1ccc(CN(Cc2ccc(OC)cc2)S(=O)(=O)c2cccc(C(F)(F)F)c2)cc1 | -3.0% | . | . | . | .
CCOC(=O)C1CCN(C(=O)c2cc3c(ccc4ccccc43)o2)CC1 | -2.0% | -28.0% | 119.6% | 120.8* | 59.4*
SMILES | AmpC inh detg | NS1 function inh | AmpC inh no detg | Shiga toxin inh | CHX counter
c1ccc2nc(-c3ccc(-n4ccnc4)cc3)ccc2c1 | -13.0% | -53.3% | 0.9% | 61.5* | 34.5*
Cc1ccc(CC2CC(=O)N(c3ncccn3)C2=O)cc1 (configuration not stated) | -6.3% | 0.3% | -5.6% | -4.6 | -3.4
Cc1cc(OCC(=O)NC2CCCCC2)ccc1Cl | -9.8% | -9.9% | -11.9% | 66.5* | 29.6*
O=C(Cn1c(=O)oc2ccccc21)NCC1COc2ccccc2O1 (configuration not stated) | 2.2% | -1.4% | -24.5% | -4.5 | -4.0
CN(C)c1ccc(CNC(=O)c2cccn2-c2nnc(N3CCCCC3)s2)cc1 | 2.0% | . | . | . | .
CCOC(=O)NC(=O)/C(C#N)=C/c1ccc(N(C)C)cc1 | -13.1% | -2.2% | -35.7% | 30.1 | 36.0*
